# Bioassay records as filed in PubChem.
# The list is not random: actives were taken first. Their share in the collection is about 2.7%.
# S2 tox – Viability Counterscreen for Primary qHTS for Inhibitors of ATXN expression; S2 cells (HEK-293 line with an ATXN2-luciferase reporter) viability, CellTiter-Fluor protease fluorescence, 24 h; AID 651635, 2014; actives 0.49% (n = 400,000); Potency, µM (top dose mostly 56.7 µM), usual class: cytotoxic; also: nearly all actives have a fitted effect of over 40% in size
# ALOX12 inh – Primary qHTS assay for inhibitors of human arachidonate 12S-lipoxygenase (ALOX12): Round 2. Polyunsaturated fatty acid lipoxygenase ALOX12 (Homo sapiens), P18054. purified 12hLO, xylenol orange hydroperoxide absorbance. Potency, µM (titrated, usually from 108 µM), inactives show top-dose activity change, negative = inhibition, actives largely listed as inhibitors. actives 1.1% (n = 580,000). AID 1671190, 2021; also: % is scaled to controls: 0 for no effect and ±100 for the full control effect
# Target sequence (P18054 whole entry, looked up): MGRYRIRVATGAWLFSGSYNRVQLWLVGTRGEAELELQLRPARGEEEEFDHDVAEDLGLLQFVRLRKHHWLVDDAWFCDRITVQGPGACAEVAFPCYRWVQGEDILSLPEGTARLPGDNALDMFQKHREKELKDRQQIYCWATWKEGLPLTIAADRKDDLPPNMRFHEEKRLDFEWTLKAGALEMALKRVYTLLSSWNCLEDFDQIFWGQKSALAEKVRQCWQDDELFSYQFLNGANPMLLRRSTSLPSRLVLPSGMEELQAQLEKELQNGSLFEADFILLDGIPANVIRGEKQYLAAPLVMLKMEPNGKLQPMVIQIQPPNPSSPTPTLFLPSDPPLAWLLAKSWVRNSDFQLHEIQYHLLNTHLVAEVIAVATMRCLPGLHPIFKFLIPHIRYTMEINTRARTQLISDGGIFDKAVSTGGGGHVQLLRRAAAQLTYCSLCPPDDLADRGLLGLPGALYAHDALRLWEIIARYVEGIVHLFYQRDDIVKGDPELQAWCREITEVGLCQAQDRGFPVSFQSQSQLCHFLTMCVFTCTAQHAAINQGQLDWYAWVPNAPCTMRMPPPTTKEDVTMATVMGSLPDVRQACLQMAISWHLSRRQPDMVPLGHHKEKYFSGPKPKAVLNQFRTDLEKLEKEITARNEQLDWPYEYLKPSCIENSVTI
#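 Purified human 12hLO (150 nM final) in 25 mM Hepes, 0.01% Triton X-100, pH 7.0 was preincubated 15 min at room temperature with compound. Then 40 uM arachidonic acid was added, 30 min. Hydroperoxide was read by Fe-XO absorbance ratio 573/405 nm.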
# TGFb inhibitor – qHTS for Inhibitors of TGF-b; HepG2 CAGA-GFP TGF-b/SMAD3 reporter, GFP fluorescence, 18 h; TGF-beta stimulated, 500 pg/mL final; AID 588855, 2011; Potency, µM (top dose mostly 46.1 µM), for inactives: at the highest dose activity, negative = inhibition, actives largely listed as inhibitors; actives 1.2% (n = 410,000); also: % is scaled to controls: 0 for no effect and ±100 for the full control effect; nearly all actives have a fitted effect of over 65% in size
#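 First, reporter cells (HEPG2 CAGA-GFP) rested 2 h at 37 degrees C. Next, compounds were pinned in and TGF-beta added to 500 pg/mL final. After 18 h, GFP was imaged per cell and summed per well.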
# HepG2 viability – qHTS for Inhibitors of TGF-b: Cytotox Counterscreen; HepG2 CAGA-GFP viability, ATP luminescence, 18 h; actives 0.76% (n = 410,000); Potency, µM (top dose mostly 46.1 µM), for the others: at the highest dose activity change, negative = cytotoxicity, usual class: cytotoxic
#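 CellTiter-Glo luminescence gave cytotoxicity after 18 hours at 37 degrees C. The cells were HepG2 CAGA-GFP in 1% FBS DMEM, stimulated with 500 pg/mL TGF-beta after compound addition. %Activity was normalised to no-cell wells (complete cell-killing) and DMSO (no toxicity), and curves were fitted and classified.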
# ATXN2 expr inh – Primary qHTS for Inhibitors of ATXN expression. HEK-293 ATXN2-luciferase reporter, luminescence, 24 h. AID 1745845, 2022. Potency, µM (series often up to 57 µM), without a hit: at the highest dose activity change, negative = inhibition, most hits filed as inhibitors. actives 0.72% (n = 360,000); also: % is scaled to controls: 0 for no effect and ±100 for the full control effect; nearly all actives have a fitted effect of over 55% in size
#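 qHTS (up to 57 uM final) was run with 24 h compound exposure of reporter cells at 37 °C. Each well was multiplexed: SteadyGlo luminescence measured ATXN2-luciferase expression after a fluorogenic Gly-Phe-AFC viability readout (25 uM final).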
# * hit, by the source's call; i = inactive; u = inconclusive; x = no result shown; [ ] = dose if it differs, or a comment. Calls follow the shape of the dose curve; as a rule, active = well fitted curve in the direction sought with a large enough effect; inconclusive = small, poorly fitted or top-dose-only effect, or another doubt; inactive = no such curve, though single readings can be large; an effect the other way counts as inactive or inconclusive. Potency is read from the fitted curve at half-maximal effect.
SMILES,S2 tox,ALOX12 inh,TGFb inhibitor,HepG2 viability,ATXN2 expr inh
O=C(Nc1ccccc1)Nc1ccccc1Br,i,11µM*,8%,-26%,32%
N#Cc1c(N)n(-c2ccc(N)cc2)c2nc3ccccc3nc12,u,15%,6%,2%,-11%
C=CCc1cccc(OC)c1OCCOCCNCCO,i,2.2µM*,12%,-7%,-8%
Cc1ccc(CN2CCC[C@]3(N[C@H](c4ccc(C(F)(F)F)cc4)[C@@H]4C(=O)N(Cc5ccccc5)C(=O)[C@@H]43)C2=O)cc1,i,8.9µM*,-14%,-29%,-6%
CCn1c(-c2ccc(F)cc2)n[nH]c1=S,i,u,0%,8%,8%
S=C(Nc1ccccc1)N1CCCCCC1,i,0%,-1%,-1%,4%
CC(C)NC(=O)CN1C(=O)NC(c2ccc(Cl)cc2)C2=C1COC2=O (centres undefined),x,62%,x,x,x
CC1CCCCC1NC(=O)/C=C/c1cccs1 (centres undefined),x,16%,x,x,x
COc1ccc(CCC(=O)N2Cc3ccccc3OC3(CCN(C)CC3)C2)cc1,x,10%,x,x,x
Cc1cccc(C)c1NC(=S)NCCc1ccc(O)c(O)c1,x,35µM*,0%,6%,-5%
Fc1ccc(-c2noc(/C=C/c3ccccc3)n2)cc1,x,-27%,x,x,x
COCCNC(=S)N/N=C(\C)c1ccc2cc(OC)ccc2c1,i,35µM*,u,-21%,-15%
NC(=S)n1[nH]c(-c2ccc([N+](=O)[O-])cc2)c(N=Nc2ccccc2[N+](=O)[O-])c1=O,i,-26%,-12%,-1%,u
O=C(O)CNC(=O)CNS(=O)(=O)Cc1ccccc1,x,-9%,x,x,x
c1ccc(-c2noc(-c3ccno3)n2)nc1,i,171%,8%,8%,x
CNC(=O)[C@@H]1C[C@H](Oc2ccccc2)CN1C(=O)c1cc(-c2ccc(C)cc2)n[nH]1,x,14%,x,x,x
COc1ccc2cc(C(=O)N3CCN(S(=O)(=O)c4ccccc4)CC3)c(C)nc2c1,x,-1%,x,x,x
Nc1cccc2c1C(=O)N(C(=O)/C=C/c1cccc(Br)c1)C2=O,i,-23%,-21%,-2%,u
O=C(Cc1cccs1)Nc1ccc(-c2nc3cc(Cl)ccc3o2)cc1,x,6%,x,x,x
CC(=O)c1ccc(OCC(O)CN2CCN(CC(O)COc3ccc(C(C)=O)cc3)CC2)cc1 (centres undefined),i,146%,2%,-10%,6%
O=C(CCSc1nc2ccccc2s1)NC1CCc2ccccc21 (centres undefined),x,7%,x,x,x
CCCCn1cnc2c(c1=O)c1nc3ccccc3nc1n2Cc1ccc2c(c1)OCO2,i,7.9µM*,7%,2%,6%
COc1ccc(NC(=O)Nc2ccc3nc(N4CCOCC4)cc(C)c3c2)cc1,x,-9%,x,x,x
O=C(Nc1cccc(N2C(=O)C=CC2=O)c1)c1cccs1,x,35µM*,x,x,x
Cc1cc2c(cc1C)CSC(c1cc(Cl)ccc1O)SC2,x,13µM*,x,x,x
SMILES,S2 tox,ALOX12 inh,TGFb inhibitor,HepG2 viability,ATXN2 expr inh
Nc1nc(Cl)nc2c1ncn2C1CC(O)C(CO)O1 (centres undefined),i,1%,u,-56%,1.8µM*
COc1ccc(N2CCN(C(=O)c3cn(C4CCCCC4)c(=O)c4c3c3ccccc3n4C)CC2)cc1,11µM*,5%,u,-86%,-8%
COc1ccc(OC)c(S(=O)(=O)NCC(c2ccco2)N2CCc3ccccc32)c1 (centres undefined),i,40µM*,u,-24%,6%
CCCCN(C)C(=O)Cn1c(C2CC(=O)N(c3cccc(OC)c3)C2)nc2ccccc21 (centres undefined),x,-6%,x,x,x
Cc1ccccc1N1CCN(Cc2c[nH]c3ccccc23)CC1,u,u,u,10µM*,u
COc1ccc(NC(=S)N(Cc2ccc(Cl)cc2)Cc2ccc(C(=O)O)cc2)cc1Cl,i,u,-11%,4%,x
O=c1cc(-c2ccccc2)n(S(=O)(=O)c2ccccc2)o1,i,10µM*,-2%,3%,0%
CCC(=O)C1=C(c2ccccc2)N(C(=O)CC)n2c(nnc2-c2ccccc2)S1,x,3%,-2%,-2%,x
COc1ccc(-c2csc(NC(=O)c3nn(C)c(=O)c4ccccc34)n2)cc1,x,33%,x,x,x
Nc1nnnn1Cc1nnc(SCc2cccc(Cl)c2)n1-c1ccccc1,x,83%,x,x,x
Cc1ccc(O)c(NC(=O)CCS(=O)(=O)c2nc(-c3cccs3)cc(C(F)(F)F)n2)c1,x,-1%,10µM*,13µM*,x
O=C(c1ccccc1)c1ccc(OCCOCCN2CCN(Cc3ccccc3)CC2)cc1,i,u,u,-35%,u
O=C(O)Cn1cc2c(n1)CCCC2,i,20µM*,0%,5%,9%
Cc1ccc(/C(C#N)=C\c2ccc(N3CCOCC3)o2)cc1,i,13µM*,u,-38%,35%
Cn1nnnc1Sc1ncnc2scc(-c3cc4ccccc4o3)c12,13µM*,-10%,2.5µM*,4.5µM*,5.6µM*
O=C1C=CC(=O)N1CCCCCCN1C(=O)C=CC1=O,x,u,4.5µM*,-110%,u
O=C(O)COc1ccccc1/C=N/Nc1ccc(S(=O)(=O)Nc2ccc(Cl)cc2)cc1[N+](=O)[O-],x,32µM*,3%,-2%,4%
CNC(=O)c1ccc(Nc2cc(Nc3ccccc3S(=O)(=O)C(C)C)c3cc[nH]c3n2)nc1,x,0.97µM*,x,x,u
O=C(O)c1ccc2nc(-c3cc4cccc(O)c4oc3=O)[nH]c2c1,x,-30%,x,8.9µM*,x
CCC(C)NC(=O)c1ccc2c(c1)N=C(C)c1cc(C)ccc1S2 (centres undefined),u,0%,7.1µM*,-22%,-19%
COC(=O)CNC(=O)C1(c2ccccc2)CCC1,x,14%,x,x,x
COc1ccc(OC)c(NC(=O)CSc2c3c(nc4ccccc24)CCCC3)c1,x,u,u,13µM*,u
CC(=O)Nc1ccc(-c2csc(NC3CC3)n2)c(F)c1,x,14µM*,x,x,x
C=CC(=O)N1C/C(=C/c2ccccc2)C(=O)/C(=C\c2ccccc2)C1,9.5µM*,-18%,2.2µM*,1.8µM*,6.7µM*
Cc1ccc(NC(=O)CN2C(=O)NC(c3ccc(Cl)cc3)C3=C2COC3=O)cc1 (centres undefined),x,11µM*,x,x,x
Cc1c(CCOC(=O)c2ccc(Cl)cc2Cl)sc[n+]1CC(=O)c1ccc(Br)cc1,i,u,u,14µM*,x
COc1ccc(C(C(=O)NC2CCCCC2)N(C(=O)CCl)c2ccc(Cl)cc2)cc1 (centres undefined),3.2µM*,x,-28%,-63%,3.5µM*
